Test [1] can be described thus: inhibitors of TNFa-induced NFkB p65 translocation, primary screen, imaging, HUVEC, MLSMR starter and 10KST1 sets (AID 438;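 active = inhibition above 20% together with a positive visual image hit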;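 also: compound added about 3h40 before a 20 min TNFalpha stimulation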;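 as to inhibition: signal is the nuclear over cytoplasmic p65 intensity ratio per well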). The settings on record: HUVEC TNFa-induced p65 nuclear translocation; cell count: measured here: nuclei count (cytotoxicity indicator), at 2.08 µM; inhibition: at 2 µM, stronger effect = higher value, 0% TNFa-plus-vehicle, 100% no-TNFa wells.
Test [2] is described as follows: reduction of polyQ htt aggregates in cells – imaging, exon1htt(103Q)mCFP cells, high-content imaging, primary screen (AID 483;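 active = visual image review flags a hit and inhibition of aggregation exceeds 20%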;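 also: compound exposure lasted 3 days before fixation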;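 as to nuclei count: percent of the per-plate median nuclei count of sample wells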). The following applies: exon1htt(103Q)mCFP cell line, aggregate imaging, at 2 µM; inhibition of aggregation: stronger effect = higher value; nuclei count: measured here: cell count, toxicity.
Test [3] is described as follows: endothelial E-selectin expression blockers – imaging, HUVEC, immunofluorescence, MLSMR starter and 10KST1 sets, primary screen (AID 487;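 active = visually confirmed hit in the image check and inhibition above 20%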;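 as to inhibition: signal is fraction of cell area covered by stained E-selectin grains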;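 as to nuclei count: 100% = median nuclei count of all wells on the same plate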). The settings on record: HUVEC TNFalpha-induced E-selectin immunofluorescence imaging, at 2 µM; inhibition: stronger effect = higher value; nuclei count: measured here: cell number, toxicity.
A short description of test [4]: Primary imaging screen for DUSP6 inhibitors that restore phospho-Erk in transfected HeLa cells, chemical complementation (AID 609;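 active = compounds giving at least 50% inhibition in the cell-based MKP-3 phosphatase rescue imaging test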;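 as to inhibition: phospho-Erk level distribution per well compared with pooled transfected vehicle control wells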). The following applies: HeLa MKP-3 transfected, phospho-Erk imaging KS statistic, at 10 µM, cells stimulated with TPA for 15 min.
The target of test [5] is Dual specificity protein phosphatase 6 (Homo sapiens) (UniProt Q16828). The description is as above. The following applies: HeLa MKP-3 transfected, phospho-Erk imaging KS statistic; at 10 µM; stronger effect = higher value; cells stimulated with TPA for 15 min.
Sequence of Dual specificity protein phosphatase 6 (Homo sapiens) (Q16828 whole entry, looked up): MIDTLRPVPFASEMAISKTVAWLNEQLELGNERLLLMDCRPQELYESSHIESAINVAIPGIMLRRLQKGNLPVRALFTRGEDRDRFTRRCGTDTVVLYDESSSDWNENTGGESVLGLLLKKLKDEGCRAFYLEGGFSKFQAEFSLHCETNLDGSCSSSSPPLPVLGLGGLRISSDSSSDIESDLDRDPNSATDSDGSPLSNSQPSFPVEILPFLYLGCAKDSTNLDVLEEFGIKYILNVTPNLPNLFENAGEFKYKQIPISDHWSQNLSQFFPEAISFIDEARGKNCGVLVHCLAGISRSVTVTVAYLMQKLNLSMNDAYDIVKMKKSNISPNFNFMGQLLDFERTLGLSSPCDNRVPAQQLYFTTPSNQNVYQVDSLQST
Test [6] deals with Voltage-gated potassium channel subunit beta-2 (Rattus norvegicus) (UniProt P62483). Briefly: inhibitors of rat Kvbeta2 reductase activity – biochemical, NADPH fluorescence, primary screen (AID 622;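 active = fluorescence slope higher than the sample average by over 3 SD, cut at about -0.22 in these data, passing the limit was not always enough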;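 also: slope of raw intensity against log time taken from 70 to 1610 s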). The following applies: recombinant KvBeta, 4-cyanobenzaldehyde reduction, at 10 µM, stronger effect = higher value.
Sequence of Voltage-gated potassium channel subunit beta-2 (Rattus norvegicus) (P62483 whole entry, looked up): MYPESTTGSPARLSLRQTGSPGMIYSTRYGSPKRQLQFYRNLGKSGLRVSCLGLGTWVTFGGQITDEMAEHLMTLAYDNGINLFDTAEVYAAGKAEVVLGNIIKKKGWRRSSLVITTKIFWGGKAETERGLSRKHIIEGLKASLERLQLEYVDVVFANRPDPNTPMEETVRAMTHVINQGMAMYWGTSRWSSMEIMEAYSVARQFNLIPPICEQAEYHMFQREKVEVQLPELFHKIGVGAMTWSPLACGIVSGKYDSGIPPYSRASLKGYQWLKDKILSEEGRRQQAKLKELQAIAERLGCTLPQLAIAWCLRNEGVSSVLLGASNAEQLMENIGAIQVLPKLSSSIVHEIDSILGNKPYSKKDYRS
Test [7] shares this target. The experiment in a line: enhancers of rat Kvbeta2 NADPH turnover – biochemical, NADPH fluorescence, primary screen (AID 623;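 active = NADPH fluorescence slope more negative than the mean of all samples by about 3 SD, 99.7% confidence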;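 also: fluorescence intensity change per second fitted from 20 to 320 s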). The settings on record: Recombinant KvBeta, NADPH fluorescence decrease slope, 10 min; at 10 µM; stronger effect = lower value.
Test [8] addresses Alpha-2C adrenergic receptor (Homo sapiens) (UniProt P18825). Briefly: compounds altering alpha2C-coupled GIRK flux – cell-based, HEK293 alpha2C/GIRK1/2, thallium flux, primary screen (AID 624;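 active = fluorescence slope after compound addition differing from the mean of all screened samples at 99.7% confidence, in either direction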;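 also: slope of fluorescence ratio to pre-addition baseline per second over 15 to 24 s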). The following applies: thallium flux BTC fluorescence, at 10 µM, actives lie on both sides.
Test [9] is described as follows: inhibitors of larval lipid processing in zebrafish, primary screen, whole organism, PED6 fluorescence, gall bladder and intestine (AID 686;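 active = a full or partial loss of lipid-probe fluorescence in the fish gall bladder, intestine or both, judged by eye; inactive = no fluorescence loss, or compound toxic to the fish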;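 also: larvae 5 to 7 days old with five fish per well; signal comes from phospholipase A2 cleavage of quenched PED6 carried via bile; overnight exposure to compound and PED6 before scoring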). The following applies: Zebrafish larvae PED6 lipid processing, fluorescence scoring; screened at 20 µM (by protocol).
Test [10] can be described thus: loss of swimming-algae plug formation – whole organism, Chlamydomonas reinhardtii, WT vs cilia-less mutant, absorbance, 96-well, primary screen (AID 463189).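 Also: 0% = wild type cc124 cells in DMSO and 100% = ciliumless bld1 mutant cells.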 The settings on record: Chlamydomonas reinhardtii gravitaxis, OD600 absorbance, 2 days; at 10 µM; stronger effect = higher value.
Test [11] can be described thus: blockers of RIG-like receptor reporter activation – cell-based, Sendai virus stimulus, luciferase, 10K MLSCN set, TLR/RLR signaling modifier project, primary screen (AID 602276;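 active = inhibition at or above 50% at 10 µM; inactive = inhibition below 50%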;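 also: firefly luciferase from ISG56 promoter only with Renilla not read in this screen; 0% = Sendai virus plus DMSO and 100% = medium plus DMSO without virus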). The following applies: HEK293 RL24 IRF3 luciferase reporter, at 10 µM, stronger effect = higher value. A general note: Reporter assays use an easily measured gene product as a stand-in for the process of interest.

The nature of test [12]: TLR3 IRF3 reporter activation blockers – cell-based, poly I:C stimulus, luciferase, 10K MLSCN set, primary screen (AID 602277;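 active = inhibition of the reporter signal at or above 50%; inactive = inhibition below 50%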). The settings on record: HEK293-TLR3 RL24 IRF3 luciferase reporter, at 10 µM, stronger effect = higher value.
Setting [13] is: measured here: cell density z-score.
[14] abbreviates: measured here: nuclear c-Myc green intensity z-score.
[15] abbreviates: measured here: nuclear pErk red intensity z-score, stronger effect = higher value.

Where “and” joins values, the source holds several entries; their conditions need not be identical. Equal values may be shown once. Calls of active or inactive are those of the source.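 The calls were made as follows, unless noted: active = inhibition at or above 50% relative to wild type and mutant plate controls; inactive = inhibition below 50%.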

The term inhibition denotes the change of the read-out against control, counted positive when it falls.

Sequence of Alpha-2C adrenergic receptor (Homo sapiens) (P18825 whole entry, looked up): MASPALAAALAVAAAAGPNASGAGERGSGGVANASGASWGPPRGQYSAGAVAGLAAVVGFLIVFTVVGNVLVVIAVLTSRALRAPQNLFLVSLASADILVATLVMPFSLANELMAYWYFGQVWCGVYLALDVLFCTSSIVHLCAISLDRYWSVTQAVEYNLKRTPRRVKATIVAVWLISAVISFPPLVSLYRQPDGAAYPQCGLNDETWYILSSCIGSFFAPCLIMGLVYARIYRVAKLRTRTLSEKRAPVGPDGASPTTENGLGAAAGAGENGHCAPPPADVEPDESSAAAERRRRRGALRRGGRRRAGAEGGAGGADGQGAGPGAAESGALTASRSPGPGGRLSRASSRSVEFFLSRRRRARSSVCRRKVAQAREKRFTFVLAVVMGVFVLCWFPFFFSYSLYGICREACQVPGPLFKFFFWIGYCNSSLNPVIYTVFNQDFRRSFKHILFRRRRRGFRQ

Turning to `CCCCC[C@H](O)/C=C/[C@@H]1[C@@H](CCCCCCC(=O)O)[C@@H](O)C[C@H]1O`, in test [1], the cell count amounted to 594. The inhibition in test [1] was -7.7% (inactive); in test [3], -80.7% (inactive); in test [5], 7.39% (inactive); in test [10], -6.66% (inactive); in [11] it was 11.4% (inactive); in [12], 33.8% (inactive). In addition, the inhibition of aggregation in test [2] was 9% (inactive). In addition, the nuclei count was 106% in test [2] and 114% in test [3]. In addition, the values for the z-score in test [4] (setting [13]), in test [4] (setting [14]) and in test [4] (setting [15]) were -0.368, 0.536 and -0.971, respectively. The fluorescence slope in test [6] was -0.458 (inactive). Moreover, the NADPH fluorescence slope in test [7] is -4e-05 (inactive). In addition, the slope in test [8] was 0.00481 (inactive). In addition, in test [9], the compound was classed as inactive.
Turning to `CCCOc1ccc(N2C(=O)C3ON(c4ccccc4)C(c4ccc(O)c(OC)c4)C3C2=O)cc1` (stereo not given), in test [1], the cell count came out at 413. Also, the inhibition in test [1] was -5.2% (inactive); in test [3], -53.3% (inactive); in test [5] it was 7.42% (inactive); in [10] it was -8.77% (inactive); in test [11], 16.5% (inactive); in test [12] it was 16.8% (inactive). In addition, the inhibition of aggregation in test [2] is 2.2% (inactive). Besides, the nuclei count in [2] was found to be 110%; in [3], 124%. For the same compound, the z-score in test [4] (setting [13]) was 0.885; in test [4] (setting [14]) it was -0.229; in test [4] (setting [15]), -0.338. For the same compound, the fluorescence slope in [6] was -0.41 (inactive). The NADPH fluorescence slope in test [7] is -0.0001 (inactive). The slope in test [8] is 0.00809 (inactive). The outcome in test [9] was inactive.
In the case of `CC[N+](C)(CC)CCOC(=O)C(O)(c1ccccc1)C1CCCCC1` (stereo not given), the cell count in [1] came out at 475. The inhibition is -3.8% (inactive) in test [1]; -15.1% (inactive) in test [3]; -4.44% (inactive) in test [5]; -14% (inactive) in test [10]; 2.1% (inactive) in test [11]; 24.6% (inactive) in test [12]. Also, in [2], the inhibition of aggregation was 7.2% (inactive). The nuclei count in test [2] stood at 95.4%; in test [3], 111%. Also, the z-score in test [4] (setting [13]) is -1.3; in [4] (setting [14]), -0.403; in [4] (setting [15]) it was 0.0665. Besides, in test [6], the fluorescence slope was -0.515 (inactive). In addition, the NADPH fluorescence slope in test [7] was -2.6e-05 (inactive). Also, the slope in [8] is 0.00498 (inactive). Also, the outcome in [9] was inactive.
With `CCn1cc(C(=O)NCc2ccco2)c(=O)c2cc(F)c(N3CCN(C(=O)c4ccco4)CC3)cc21`, in [1], the cell count came to 380. Besides, the inhibition in [1] was 16.3% (inactive); in [3], -117% (inactive); in test [5], 19.4% (inactive); in [10], -7.6% (inactive); in test [11], 14.3% (inactive); in test [12], 13.7% (inactive). Moreover, the inhibition of aggregation in test [2] was 13.6% (inactive). The nuclei count stood at 99.3% in test [2] and 118% in test [3]. In addition, the z-score was 2.14 in test [4] (setting [13]), -0.717 in test [4] (setting [14]) and 0.644 in test [4] (setting [15]). Also, the fluorescence slope in test [6] is -0.279 (inactive). Besides, the NADPH fluorescence slope in [7] is 2.6e-05 (inactive). Besides, the slope in test [8] was 0.00489 (inactive). The result in [9] was inactive.
With `CCN(CCCc1ccccc1)CCCc1ccccc1`, the cell count in test [1] was determined as 633. The inhibition in [1] was -10.9% (inactive); in test [3], -92.8% (inactive); in test [5], 9.37% (inactive); in test [10], 128% (active); in test [11], 16.6% (inactive); in test [12] it was 29.6% (inactive). Further, in test [2], the inhibition of aggregation is -6.3% (inactive). Moreover, the nuclei count in test [2] stood at 95.6%; in test [3], 132%. For the same compound, the values for the z-score in [4] (setting [13]), in [4] (setting [14]) and in test [4] (setting [15]) were -0.00243, 0.557 and -0.117, respectively. Further, the fluorescence slope in [6] is -0.514 (inactive). The NADPH fluorescence slope in [7] was -3.6e-06 (inactive). In test [8], the slope is 0.00419 (inactive). Besides, in [9], the compound was called inactive.
As to `OCCNC1=NCCN1`, in test [1], the cell count amounted to 552. Besides, the inhibition in test [1] was -6.3% (inactive); in test [3] it was -4.8% (inactive); in [5], -3.98% (inactive); in [10] it was -5.29% (inactive); in [11], 17.3% (inactive); in test [12] it was 20.3% (inactive). Further, the inhibition of aggregation in test [2] is 28.8% (active). The figures for the nuclei count in test [2] and in test [3] were 104% and 146%, respectively. Moreover, the z-score in [4] (setting [13]) is -0.706; in test [4] (setting [14]) it was -1.05; in [4] (setting [15]) it was 0.931. Moreover, the fluorescence slope in test [6] was -0.523 (inactive). The NADPH fluorescence slope in test [7] is -7.4e-05 (inactive). In test [8], the slope is 0.00539 (inactive). In test [9], the call was inactive.
As to `CC(=O)[C@@]1(O)CC[C@H]2[C@@H]3C[C@H](C)C4=CC(=O)CC[C@]4(C)[C@H]3CC[C@@]21C`, the cell count in test [1] turned out to be 734. The inhibition is -6.2% (inactive) in test [1]; -107% (inactive) in [3]; 3.45% (inactive) in test [5]; -2.53% (inactive) in test [10]; -4.16% (inactive) in [11]; 43.2% (inactive) in test [12]. Moreover, in [2], the inhibition of aggregation was 0.8% (inactive). Moreover, the figures for the nuclei count in test [2] and in test [3] were 108% and 113%, respectively. Also, the values for the z-score in test [4] (setting [13]), in test [4] (setting [14]) and in [4] (setting [15]) were 1.42, -0.494 and -1.54, respectively. Also, the fluorescence slope in test [6] is -0.486 (inactive). Besides, in test [7], the NADPH fluorescence slope was -0.000112 (inactive). Also, in test [8], the slope is 0.0052 (inactive). For the same compound, the call in test [9] was inactive.
For the compound `O=C(NCCO)c1cccc2c1C(=O)c1ccccc1-2`, in test [1], the cell count worked out at 511. Moreover, the inhibition in [1] is -13.6% (inactive); in [3], -95.8% (inactive); in test [5], 7.73% (inactive); in test [10], 31.9% (inactive); in [11], 4.9% (inactive); in [12] it was -1.91% (inactive). The inhibition of aggregation in test [2] is 9.3% (inactive). In addition, the nuclei count in test [2] was found to be 91.4%; in test [3], 137%. In addition, the z-score in test [4] (setting [13]) was -0.677; in test [4] (setting [14]) it was 1.11; in test [4] (setting [15]), 1.88. In [6], the fluorescence slope is -0.517 (inactive). In test [7], the NADPH fluorescence slope is -5.1e-05 (inactive). In addition, the slope in [8] is 0.00471 (inactive). Besides, the result in test [9] was inactive.
As to `CCOC(=O)CSc1nc(N)c2c3c(sc2n1)CCCC3`, in test [1], the cell count was found to be 682. The inhibition in [1] is -4.4% (inactive); in [3], 5.9% (inactive); in [5], -3.95% (inactive); in test [10] it was -8.25% (inactive); in test [11], 12.5% (inactive); in [12], 4.94% (inactive). The inhibition of aggregation in [2] was -8.1% (inactive). Also, the nuclei count in test [2] came to 97.3%; in [3] it was 146%. Besides, the z-score in [4] (setting [13]) is -0.0379; in [4] (setting [14]), 1.11; in [4] (setting [15]), -0.851. The fluorescence slope in [6] is -0.363 (inactive). Also, the NADPH fluorescence slope in [7] is -5.9e-05 (inactive). For the same compound, in test [8], the slope is 0.0064 (inactive). Also, the outcome in test [9] was inactive.
On to `CCCNC(=O)NS(=O)(=O)c1ccc(Cl)cc1`, for which the cell count in test [1] came to 639. Moreover, the inhibition in [1] is -5.9% (inactive); in [3] it was -56.7% (inactive); in test [5], -0.493% (inactive); in test [10], -16% (inactive) and -6.85% (inactive); in test [11], -0.0514% (inactive); in test [12], 14.7% (inactive). Besides, the inhibition of aggregation in test [2] is 14.1% (inactive). Moreover, the nuclei count turned out to be 84.6% in test [2] and 120% in test [3]. In addition, the z-score in [4] (setting [13]) is -0.235; in test [4] (setting [14]), 0.988; in [4] (setting [15]), 1.2. Further, the fluorescence slope in [6] is -0.477 (inactive). For the same compound, in [7], the NADPH fluorescence slope is -1.5e-05 (inactive). Besides, in test [8], the slope was 0.00564 (inactive). Further, in test [9], the compound was classed as inactive.

These data come from PubChem BioAssay.
